Measured values taken from PubChem BioAssay (NCI).
This is part of a sample that, as a whole, favours compounds with a hit. Of some 83,000 tested, about 20% had one in any assay.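 Note: values are percent growth. 100 is the growth of untreated cells, values between 100 and 0 indicate rising inhibition; between -100 and 0 indicates cell death.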 Active and inactive are the calls of the source. Rule for the calls: active = growth percent below 10; inactive = the rest.

Tests used:
Assay in all cases: NCI-60 one-dose screen, 48 h (100 = growth as untreated, 0 = no growth, -100 = all killed)
Conditions in all cases: 10 µM unless noted
[1] = test system: SK-MEL-2 melanoma
[2] = test system: SN12C renal
[3] = test system: UO-31 renal
[4] = test system: TK-10 renal
[5] = test system: ACHN renal
[6] = test system: CAKI-1 renal
[7] = test system: CCRF-CEM leukemia
[8] = test system: MOLT-4 leukemia
[9] = test system: SR leukemia
[10] = test system: RPMI-8226 leukemia
[11] = test system: OVCAR-8 ovarian
[12] = test system: OVCAR-4 ovarian
[13] = test system: SK-OV-3 ovarian
[14] = test system: IGROV1 ovarian
[15] = test system: HS 578T breast
[16] = test system: NCI/ADR-RES ovarian
[17] = test system: A498 renal
[18] = test system: OVCAR-5 ovarian
[19] = test system: OVCAR-3 ovarian

Measured: growth

O=C(CCCCC(=O)N/N=C\c1ccccc1O)N/N=C\c1ccccc1O
inactive: [1] 75.6% | [2] 47.4% | [3] 19.3% | [4] 40.5% | [5] 13.2% | [6] 14.7% | [7] 18.1% | [8] 14.6% | [9] 19.7% | [10] 50.2% | [11] 41.7% | [12] 70.3% | [13] 40.3% | [14] 27.2% | [15] 71% | [16] 41.6%

Cc1cc(N2CCN(c3ccnc4cc(Cl)ccc34)CC2)nc(N2CCOCC2)n1
inactive: [1] 105% | [2] 86% | [3] 44.7% | [4] 89.9% | [6] 85.9% | [17] 37.2% | [7] 92.3% | [8] 66.7% | [9] 80.8% | [10] 59% | [11] 96.2% | [18] 108% | [12] 77.8% | [13] 88.3% | [14] 97.7% | [19] 85.9% | [15] 95.7%

CON1C(=O)CC[C@]2(C)[C@H]3CC[C@@H]4C([C@@]5(C)CCC(=O)O5)CC[C@@]4(C)[C@]3(C)CC[C@H]2C1(C)C (stereo not given in full)
inactive: [1] 94.6% | [2] 95.2% | [3] 94.4% | [5] 96.6% | [6] 75.7% | [17] 99.6% | [7] 96.9% | [8] 90.6% | [10] 98.6% | [11] 102% | [18] 98.4% | [12] 92.8% | [13] 104% | [14] 111% | [19] 110% | [15] 101% | [16] 97.1%

CCc1nc(N)nc(N)c1C#CC(C)c1ccc(-c2ccncc2)cc1Cl (stereo not given)
inactive: [1] 33.3% | [2] 18.4% | [3] 10.9% | [4] 18.8% | [5] 14.1% | [17] 22.7% | [7] 10.9% | [8] 10.2% | [9] 14.7% | [10] 15.1% | [11] 20.8% | [12] 30.9% | [13] 33% | [14] 18.2% | [19] 19.1% | [15] 38.7% | [16] 21.8%

CCOC(=O)c1c(C)oc2ncnc(N3CCN(C(=O)COc4ccc(SC)cc4)CC3)c12
inactive: [1] 95.4% | [2] 94.9% | [3] 74.4% | [4] 103% | [5] 93.5% | [6] 82.7% | [7] 91.5% | [8] 88.6% | [9] 84.3% | [10] 81.6% | [11] 87.6% | [18] 98.2% | [12] 75% | [13] 86.1% | [14] 90.4% | [19] 100% | [15] 81.7% | [16] 85.7%
